Results on five compounds are retold here after PubChem BioAssay (NCATS).

In assay [1] the target is Lysosomal acid glucosylceramidase (Homo sapiens) (UniProt P04062). Description: Glucocerebrosidase-p2 (AID 348; in the data active = potency below about 10 µM; also: potency is read from the fitted curve at half-maximal effect). Particulars: purified GBA, blue fluorogenic substrate, 40 min. The procedure, abridged:
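Compounds titrated from 0.6 nM upwards against 0.2 nM enzyme in pH 5.9 citric acid/KH2PO4, taurocholate, tween-20; blue fluorogenic substrate 80 uM, 40 min room temperature, stopped and read Ex 365/Em 440 for AC50.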

The nature of assay [2]: AP1 Signaling Pathway (AID 357; active = well fitted curve in either direction with a large enough effect, not every such curve was filed as active;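 also: ME-180 reporter cells stimulated with EGF at its EC50 level; % is scaled to controls: 0 for no effect and ±100 for the full control effect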). The conditions noted are these: ME-180 AP-1-bla reporter, EGF-induced, beta-lactamase ratio, 5 h; at 7.69 µM (top of the series) unless noted. The procedure, abridged: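 In this screen, ME-180 cells in Opti-MEM with 0.5% dialyzed FBS received EC50 EGF and compound titrations for 5 h. AP-1 reporter beta-lactamase was detected via CCF4 ratio, giving AC50 for positive and negative modulators.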

Assay [3] in a line: NFAT Signaling Pathway (AID 444; active = well fitted curve in either direction with a large enough effect, not every such curve was filed as active;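 also: carbachol stimulus at about its EC50 of 1 µM final; % is scaled to controls: 0 for no effect and ±100 for the full control effect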). The conditions noted are these: Jurkat NFAT-bla M1, carbachol, beta-lactamase ratio, 5 h; at 7.69 µM (top of the series) unless noted. Put shortly:
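Jurkat cells carrying an NFAT-driven β-lactamase reporter and co-transfected muscarinic M1 receptor were treated with compound plus carbachol (1 uM final, an EC50 level) for 5 h at 37 °C. CCF4 loading followed for 1 h at RT; 460/530 nm ratio gave %activity.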

Assay [4] can be described thus: Stat Signaling Pathway (AID 446; active = well fitted curve in either direction with a large enough effect, not every such curve was filed as active;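 also: ME-180 cervical cancer cells given 40 pM IL-6 alongside compound; SIE-controlled beta-lactamase reporter measured as 460/530 nm FRET emission ratio; % is scaled to controls: 0 for no effect and ±100 for the full control effect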). Particulars: ME-180 SIE beta-lactamase reporter, IL-6 stimulated, 5 h; at 7.69 µM (top of the series) unless noted. Put shortly:
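ME-180 SIE-bla cells; overnight plating; cpd + IL-6 40 pM, 5 h, 37 C; LiveBLAzer 2.5 h RT; 460/530 nm emission ratio. Normalized to 300 pM IL-6 and 125 nM JAK inhibitor controls.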

For assay [5], the target named is Glucocorticoid receptor (Homo sapiens) (UniProt P04150). Description: GR-GFP Redistribution (AID 450;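 active = compounds whose dose series gives a full or clear partial fitted curve of increased nuclear translocation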; also: potency is read from the fitted curve at half-maximal effect). The conditions noted are these: U2OS GR-GFP nuclear translocation, laser cytometry, 2 h.
Chain of Glucocorticoid receptor (Homo sapiens) (P04150 whole entry, looked up, the tested form may be a part): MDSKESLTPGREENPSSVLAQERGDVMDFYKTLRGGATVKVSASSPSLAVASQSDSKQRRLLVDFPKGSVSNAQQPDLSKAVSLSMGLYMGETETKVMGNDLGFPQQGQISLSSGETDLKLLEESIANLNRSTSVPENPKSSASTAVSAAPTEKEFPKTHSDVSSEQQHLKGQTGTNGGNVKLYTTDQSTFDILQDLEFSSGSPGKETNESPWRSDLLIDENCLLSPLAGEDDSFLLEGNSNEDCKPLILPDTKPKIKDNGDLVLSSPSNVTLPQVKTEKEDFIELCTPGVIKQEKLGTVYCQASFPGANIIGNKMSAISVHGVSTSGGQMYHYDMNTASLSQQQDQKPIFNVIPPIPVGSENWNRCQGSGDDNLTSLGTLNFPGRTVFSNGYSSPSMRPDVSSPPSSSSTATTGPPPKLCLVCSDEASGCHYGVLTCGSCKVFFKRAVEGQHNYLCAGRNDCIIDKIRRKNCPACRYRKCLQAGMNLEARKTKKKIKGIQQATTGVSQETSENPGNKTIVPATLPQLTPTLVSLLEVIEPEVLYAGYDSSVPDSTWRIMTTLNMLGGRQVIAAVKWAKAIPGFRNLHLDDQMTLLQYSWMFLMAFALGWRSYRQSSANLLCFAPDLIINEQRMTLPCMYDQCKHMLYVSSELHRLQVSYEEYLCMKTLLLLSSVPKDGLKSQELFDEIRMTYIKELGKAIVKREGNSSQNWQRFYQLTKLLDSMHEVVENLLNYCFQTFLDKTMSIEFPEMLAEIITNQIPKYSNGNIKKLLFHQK
The target is the same in assay [6]. Description: GR-EFC Redistribution (AID 451; calls by dose curve; also: potency is read from the fitted curve at half-maximal effect). The conditions noted are these: CHO-K1 GR-EFC translocation, beta-gal luminescence, 2 h. The procedure, abridged: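 CHO-K1 cells stably expressing nuclear-localized β-gal enzyme acceptor and GR fused C-terminally to the enzyme donor fragment; ligand-driven nuclear translocation restores β-gal by complementation. Compounds titrated up to 46 uM final, 2 h at 37 °C; luminescence read.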

The target in assay [7] is Mitogen-activated protein kinase 10 (Mus musculus) (UniProt Q61831). Nature of the assay: JNK3 AlphaScreen Assay (AID 530; active = well fitted curve in either direction with a large enough effect, not every such curve was filed as active;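 also: kinase came from lysate of stimulated human HepG2 cells; signal reports phosphorylation of biotinylated GST-cJun 1-79 at Ser73 with 10 µM ATP; % is scaled to controls: 0 for no effect and ±100 for the full control effect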). The conditions noted are these: JNK3 lysate, c-Jun phosphorylation; series mostly up to 57.1 µM. The procedure, abridged:
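JNK3 came from HepG2 lysates pre-activated with IL-1beta and TNF-alpha and phosphorylated biotinylated GST-cJun (1-79) at 10 uM ATP, pH 7.6, room temperature. Compounds were titrated. AlphaScreen signal used anti-phospho-cJun (Ser73) antibody.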

Assay [8] has as its target 3',5'-cyclic-AMP phosphodiesterase 4B (Homo sapiens) (UniProt Q07343). Nature of the assay: qHTS Assay for Inhibitors of PDE-IV (AID 607; active = well fitted activation curve with a large enough effect in the main read-out, with a control signal flat, not every such curve was filed as active; also: % of control where 0% means no effect). The conditions noted are these: HEK293 ACTOne CNG channel cells, membrane potential fluorescence; series mostly up to 22.9 µM. The procedure, abridged:
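ACTOne HEK293 cells carry a modified cAMP-gated CNG channel and express endogenous PDE4; plated 1000 cells/well, compounds up to 22.9 uM final. Membrane-potential dye fluorescence (ex 535/em 590) was read; parental cells received 10 uM forskolin + 100 uM RO 20-1724.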
In general terms: qHTS replaces the single test concentration by a dilution series.

Assay [9] concerns the target Cytochrome P450 3A4 (Homo sapiens) (UniProt P08684). Nature of the assay: qHTS Assay for Inhibitors and Substrates of Cytochrome P450 3A4 (AID 884). Also: potency is read from the fitted curve at half-maximal effect; nearly all actives have a fitted effect of over 50% in size. The conditions noted are these: recombinant CYP3A4, Luciferin-PPXE luminescence; series mostly up to 57.1 µM. Put shortly: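 20 nM human CYP3A4 with 25 uM Luciferin-PPXE (at KM) in 200 mM KPO4, preincubated 10 min with compound; NADPH regeneration started a 60 min RT reaction. Luciferin detected by luminescence, normalized to 57 uM ketoconazole as full inhibition.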

For assay [10] the target is unchanged. Nature of the assay: qHTS Assay for Activators of Cytochrome P450 3A4 (AID 885). Also: nearly all actives have a fitted effect of over 65% in size. The conditions noted are these: recombinant CYP3A4, Luciferin-PPXE luminescence, 60 min; series mostly up to 57.1 µM. Put shortly: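 20nM CYP3A4 + 25uM Luciferin-PPXE (=KM), 200mM KPO4; cpd 10 min RT; NADPH regen, 60 min RT; stop w/ detection buffer, 20 min; luminescence. Normalized to 57 uM ketoconazole.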

A short description of assay [11]: qHTS Assay for Lipid Storage Modulators (AID 1519; calls by dose curve). The conditions noted are these: Drosophila S3 cells, BODIPY lipid droplet/cell ratio, laser cytometry, cells loaded with oleic acid; for activity change, negative = inhibition: at 57.5 µM (top of the series). The procedure, abridged: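 Cells seeded at 5,000 per well were treated with compounds over a concentration series and loaded with oleic acid (400 uM, as added). Lipid droplet fluorescence (488 nm excitation, 500-530 nm channel) was read by laser-scanning cytometry and normalized to 20 uM Triacsin C.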

Assay [12] addresses Dual specificity protein kinase CLK4 (Homo sapiens) (UniProt Q9HAZ1). Nature of the assay: qHTS Assay for Inhibitors of CDC-like Kinase 4 (Kinase-Glo Assay) (AID 1770). Also: nearly all actives have a fitted effect of over 65% in size. Also: potency is read from the fitted curve at half-maximal effect. Particulars: recombinant Clk4, Kinase-Glo ATP depletion luminescence; series mostly up to 66.7 µM. Put shortly:
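Substrate mix (RS peptide 100 uM, ATP 1 uM) dispensed, compound pinned in, then Clk4 added to 25 nM final. Incubated 4.5 h at RT; Kinase-Glo reagent added, luminescence read after 5 min.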

Assay [13] has the same target. Description: qHTS Assay for Inhibitors of CDC-like Kinase 4 (ADP-Glo Assay) (AID 1771). Also: nearly all actives have a fitted effect of over 70% in size. Also: potency is read from the fitted curve at half-maximal effect. The conditions noted are these: recombinant CLK4, ADP-Glo luminescence; series mostly up to 80 µM. Put shortly: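 Clk4 (25 nM) was incubated 1 hr at room temperature with 100 uM RS repeat peptide and 1 uM ATP in buffer with 2 mM MgCl2, 0.5 mM EGTA, 2.5 mM DTT. ADP formed was quantified by ADP-Glo luminescence.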

Assay [14] shares this target. Nature of the assay: qHTS Assay for Inhibitors of CDC-like Kinase 4 (ADP-FP Assay) (AID 1795). Also: nearly all actives have a fitted effect of over 60% in size. Also: potency is read from the fitted curve at half-maximal effect. The conditions noted are these: Transcreener ADP fluorescence polarization; series mostly up to 50 µM. The procedure, abridged: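 Clk4 6.25 nM; RS peptide 100 uM; ATP 1 uM; 25 mM Tris pH 7.5, 10 mM MgCl2; 1 h reaction. ADP detected via antibody/orange tracer FP displacement; TG003 positive control.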

For assay [15], the target named is Ubiquitin carboxyl-terminal hydrolase 1 (Homo sapiens) (UniProt O94782). Nature of the assay: Inhibitors of USP1/UAF1: Pilot qHTS (AID 504865).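 Also: rhodamine fluorescence freed from ubiquitin-rhodamine substrate followed over time; top concentration of the series differs between compounds; % is scaled to controls: 0 for no effect and ±100 for the full control effect; nearly all actives have a fitted effect of over 35% in size.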 The conditions noted are these: purified USP1/UAF1, Ub-rhodamine cleavage fluorescence; series mostly up to 54.9 µM. Put shortly: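 In 50mM HEPES pH 7.8 containing 0.5mM EDTA, 1mM TCEP, 0.1 mg/ml BSA and 0.01% Tween-20, 1nM USP1/UAF1 is exposed to compound for 15 min, then Ub-Rho (150nM final) is added and fluorescence is read over time.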
Chain of Ubiquitin carboxyl-terminal hydrolase 1 (Homo sapiens) (O94782 whole entry, looked up): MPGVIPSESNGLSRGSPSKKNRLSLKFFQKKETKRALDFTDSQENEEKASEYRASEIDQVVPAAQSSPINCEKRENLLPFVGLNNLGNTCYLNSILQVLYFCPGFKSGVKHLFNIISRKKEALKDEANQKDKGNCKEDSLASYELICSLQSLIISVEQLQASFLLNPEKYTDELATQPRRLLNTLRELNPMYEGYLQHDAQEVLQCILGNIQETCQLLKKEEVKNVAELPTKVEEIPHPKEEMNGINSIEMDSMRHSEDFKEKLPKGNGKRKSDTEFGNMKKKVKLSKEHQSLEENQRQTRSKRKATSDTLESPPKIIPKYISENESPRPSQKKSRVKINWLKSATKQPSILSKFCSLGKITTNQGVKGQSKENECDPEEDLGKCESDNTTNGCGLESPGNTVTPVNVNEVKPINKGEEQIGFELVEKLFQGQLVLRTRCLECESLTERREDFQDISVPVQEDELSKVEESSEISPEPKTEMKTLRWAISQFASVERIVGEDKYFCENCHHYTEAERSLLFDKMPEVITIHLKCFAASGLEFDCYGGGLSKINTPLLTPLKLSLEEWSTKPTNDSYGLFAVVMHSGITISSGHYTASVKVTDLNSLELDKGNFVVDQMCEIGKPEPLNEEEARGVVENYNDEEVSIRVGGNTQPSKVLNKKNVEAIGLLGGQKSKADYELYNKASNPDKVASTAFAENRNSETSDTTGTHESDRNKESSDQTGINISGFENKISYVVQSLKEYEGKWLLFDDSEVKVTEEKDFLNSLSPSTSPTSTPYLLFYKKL

Assay [16] is described as follows: Primary qHTS for small molecule stabilizers of the endoplasmic reticulum resident proteome: Secreted ER Calcium Modulated Protein (SERCaMP) assay (AID 1508630). Also: % is scaled to controls: 0 for no effect and ±100 for the full control effect. The conditions noted are these: SH-SY5Y GLuc-SERCaMP (Gaussia luciferase released on ER calcium loss) secretion, thapsigargin, luminescence; series mostly up to 38.4 µM. Put shortly: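 GLuc-SERCaMP-expressing SH-SY5Y cells, pretreated 16 h with compound, are challenged with thapsigargin to empty ER calcium stores; after 4 h, coelenterazine is added directly to the medium and luminescence is imaged.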

Assay [17] can be described thus: qHTS Assay for Identification of Small Molecule Agonists for Hypoxia Response Element Signaling Pathway (AID 914; active = well fitted activation curve with a large enough effect in the signal ratio, with a control signal flat, not every such curve was filed as active; the % refers to the signal ratio; also: % of control where 0% means no effect). Particulars: ME-180 (cervical carcinoma) HRE-bla reporter, beta-lactamase ratio, CoCl2, 17 h; activation: stronger effect = higher value. The procedure, abridged: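 HRE-bla ME-180 cells, overnight plating in Opti-MEM with 0.5% dialyzed FBS; cpd titration + EC50 CoCl2, 17 h, 37 degrees Celsius; CCF4 2.5 h RT; 460/530 nm ratio; AC50.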

The mark [18] stands for this setting: measured here: cell count channel max response.
Where [19] appears, read: measured here: lipid channel max response.

SMILES strings stand for the structures. Records with an inconclusive call do not appear. Activity calls are given as the source filed them. Unless noted, calls follow the shape of the dose curve; as a rule, active = well fitted curve in the direction sought with a large enough effect; inconclusive = small, poorly fitted or top-dose-only effect, or another doubt; inactive = no such curve, though single readings can be large; an effect the other way counts as inactive or inconclusive.

Chain of Cytochrome P450 3A4 (Homo sapiens) (P08684 whole entry, looked up): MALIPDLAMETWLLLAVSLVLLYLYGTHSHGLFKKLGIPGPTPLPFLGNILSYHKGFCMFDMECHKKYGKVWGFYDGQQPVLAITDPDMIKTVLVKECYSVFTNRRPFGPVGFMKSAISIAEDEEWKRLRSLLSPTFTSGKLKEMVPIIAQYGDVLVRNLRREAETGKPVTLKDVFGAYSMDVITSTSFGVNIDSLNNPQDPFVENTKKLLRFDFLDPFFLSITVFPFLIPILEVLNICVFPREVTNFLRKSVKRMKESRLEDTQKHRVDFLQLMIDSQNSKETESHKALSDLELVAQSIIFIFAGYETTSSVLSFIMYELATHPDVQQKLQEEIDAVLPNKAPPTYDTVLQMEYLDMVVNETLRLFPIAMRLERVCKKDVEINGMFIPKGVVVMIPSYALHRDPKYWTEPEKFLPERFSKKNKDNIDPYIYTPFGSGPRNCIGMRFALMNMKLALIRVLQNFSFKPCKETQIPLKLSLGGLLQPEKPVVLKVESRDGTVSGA
Chain of Lysosomal acid glucosylceramidase (Homo sapiens) (P04062 whole entry, looked up): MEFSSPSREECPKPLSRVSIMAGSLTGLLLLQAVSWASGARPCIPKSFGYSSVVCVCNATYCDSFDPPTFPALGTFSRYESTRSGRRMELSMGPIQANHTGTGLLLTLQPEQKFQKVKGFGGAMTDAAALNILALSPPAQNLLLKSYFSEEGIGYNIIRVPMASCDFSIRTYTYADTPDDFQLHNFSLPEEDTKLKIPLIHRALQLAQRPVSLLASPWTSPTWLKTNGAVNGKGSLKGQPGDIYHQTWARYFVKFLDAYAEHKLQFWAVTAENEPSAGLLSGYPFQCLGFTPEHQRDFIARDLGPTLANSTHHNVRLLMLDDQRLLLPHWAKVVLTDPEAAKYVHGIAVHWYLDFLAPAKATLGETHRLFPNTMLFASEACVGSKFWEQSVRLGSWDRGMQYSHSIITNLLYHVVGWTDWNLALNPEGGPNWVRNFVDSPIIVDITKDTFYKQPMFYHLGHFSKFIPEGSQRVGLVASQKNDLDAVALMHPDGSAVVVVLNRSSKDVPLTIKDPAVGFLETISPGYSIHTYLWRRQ
Chain of Dual specificity protein kinase CLK4 (Homo sapiens) (Q9HAZ1 whole entry, looked up): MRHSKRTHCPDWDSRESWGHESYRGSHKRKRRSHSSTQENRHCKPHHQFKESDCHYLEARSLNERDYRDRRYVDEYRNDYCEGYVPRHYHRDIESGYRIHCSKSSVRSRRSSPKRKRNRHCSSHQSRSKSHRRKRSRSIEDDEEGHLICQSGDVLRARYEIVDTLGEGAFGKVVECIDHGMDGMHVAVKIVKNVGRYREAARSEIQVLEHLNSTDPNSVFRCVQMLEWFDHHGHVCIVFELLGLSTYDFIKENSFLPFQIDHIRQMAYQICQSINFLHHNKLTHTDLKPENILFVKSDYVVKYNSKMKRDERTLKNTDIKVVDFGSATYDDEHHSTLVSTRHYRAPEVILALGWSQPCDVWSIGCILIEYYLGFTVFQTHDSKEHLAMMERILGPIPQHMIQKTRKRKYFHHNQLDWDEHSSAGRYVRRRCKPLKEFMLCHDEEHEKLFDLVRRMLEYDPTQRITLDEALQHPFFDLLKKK
Chain of 3',5'-cyclic-AMP phosphodiesterase 4B (Homo sapiens) (Q07343 whole entry, looked up): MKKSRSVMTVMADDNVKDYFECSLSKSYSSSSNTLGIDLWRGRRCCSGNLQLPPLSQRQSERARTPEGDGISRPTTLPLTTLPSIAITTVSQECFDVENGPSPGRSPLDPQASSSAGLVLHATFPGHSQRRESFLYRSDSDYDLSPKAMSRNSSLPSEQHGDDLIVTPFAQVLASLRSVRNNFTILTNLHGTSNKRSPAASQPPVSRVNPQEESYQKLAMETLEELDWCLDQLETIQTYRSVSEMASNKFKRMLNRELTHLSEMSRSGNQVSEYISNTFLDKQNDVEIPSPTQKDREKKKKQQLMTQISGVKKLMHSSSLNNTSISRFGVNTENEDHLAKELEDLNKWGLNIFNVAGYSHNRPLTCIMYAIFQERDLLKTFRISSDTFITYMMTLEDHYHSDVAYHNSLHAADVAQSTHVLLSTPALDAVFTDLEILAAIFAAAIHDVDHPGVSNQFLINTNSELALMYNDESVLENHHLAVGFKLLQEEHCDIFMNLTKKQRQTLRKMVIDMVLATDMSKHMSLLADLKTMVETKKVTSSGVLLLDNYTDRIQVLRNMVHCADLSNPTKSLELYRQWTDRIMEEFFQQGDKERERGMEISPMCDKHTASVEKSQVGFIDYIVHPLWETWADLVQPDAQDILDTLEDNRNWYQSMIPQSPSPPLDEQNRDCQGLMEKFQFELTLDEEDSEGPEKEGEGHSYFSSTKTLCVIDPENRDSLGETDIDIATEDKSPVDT

Consider `Cc1noc(C)c1-c1cncnc1NCc1cccnc1`, for which the Potency in [1] is > 11.4 µM (inactive); in assay [5] it was > 46 µM (inactive); in assay [6] it was > 46 µM (inactive); in [9], 3.16 µM (active). The figures for the activity change, negative = inhibition in assay [2], in [3] and in assay [11] were 1.35% (inactive), 4.9% (inactive) and 2.36% (inactive), respectively. Besides, in assay [4], the activity, negative = inhibition is 14.8% (inactive). Also, the compound was classed as inactive in assay [7]. The Potency result in assay [8], in assay [10], in [12], in [13], in assay [14] and in assay [15] was “inactive” in each case. In addition, the Potency entry in [16] was “inactive”. Also, the max response in assay [11] (setting [18]) was determined as 4.31%; in assay [11] (setting [19]), 5.44%.

As for `Cc1noc(C)c1-c1cncnc1NCCN1CCOCC1`, the Potency in [1] is > 11.4 µM (inactive); in assay [5] it was > 46 µM (inactive); in [6], > 46 µM (inactive); in assay [9], 6.31 µM (active). Moreover, the activity change, negative = inhibition in assay [2] was 4.2% (inactive); in [3], -5.64% (inactive); in assay [11], 3.95% (inactive). In addition, in assay [4], the activity, negative = inhibition was -2.23% (inactive). In addition, in [7], the result was inactive. The Potency result in [8], in assay [10], in assay [12], in [13], in assay [14] and in assay [15] was “inactive” throughout. Besides, the Potency entry in assay [16] is “inactive”. Further, the figures for the max response in [11] (setting [18]) and in assay [11] (setting [19]) were 12.2% and 14.6%, respectively.

Take `CN(C)C(=O)c1ccc(-c2cc(-n3ccnc3)ncn2)cc1`: the Potency in assay [1] was > 11.4 µM (inactive); in [5], > 46 µM (inactive); in [6], > 46 µM (inactive); in [12] it was 11.2 µM (active); in assay [13], 10 µM (active); in assay [14] it was 12.6 µM (active). Besides, the activity change, negative = inhibition in [2] is -15.5% (inactive); in assay [3], 7.69% (inactive); in assay [11], 4.31% (inactive). The activity, negative = inhibition in assay [4] is 7.04% (inactive). In addition, the compound was called inactive in assay [7]. Moreover, the Potency entry in assay [8], in [15] and in assay [16] was “inactive” throughout. For the same compound, the max response in [11] (setting [18]) is 14.1%; in [11] (setting [19]), 16.5%.

`COc1ccc(-c2nc3cnc(Nc4cccc(OC)c4)nc3n(C3CC3)c2=O)cc1`: the Potency was > 11.4 µM (inactive) in assay [1], > 9.22 µM (inactive) in assay [5] and > 46 µM (inactive) in assay [6]. Further, the values for the activity change, negative = inhibition in [2], in assay [3] and in assay [11] were -4.98% (inactive), -8.58% (inactive) and 0.287% (inactive), respectively. The activity, negative = inhibition in assay [4] was 25.2% (inactive). In addition, the outcome in assay [7] was inactive. Also, the Potency result in assay [8], in assay [12], in [13], in [14], in assay [15] and in [16] was “inactive” throughout. The max response stood at 17.2% in [11] (setting [18]) and 15% in [11] (setting [19]).

On to `COc1cccc(Cn2c(=O)c(C)nc3cnc(OC)nc32)c1`, for which the Potency was > 11.4 µM (inactive) in [1], > 9.22 µM (inactive) in [5] and > 46 µM (inactive) in assay [6]. Further, the activity change, negative = inhibition in assay [2] was -5.98% (inactive); in assay [3], 5.79% (inactive); in assay [11], 5.06% (inactive). Further, the activity, negative = inhibition in assay [4] is -2.86% (inactive). For the same compound, the outcome in assay [7] was inactive. Also, the Potency result in assay [8], in [12], in assay [13], in assay [14], in assay [15] and in assay [16] was “inactive” each time. In assay [17], the activation is 12.8% (inactive). For the same compound, the values for the max response in [11] (setting [18]) and in assay [11] (setting [19]) were 15.1% and 19.3%, respectively.
